The campaign covered roughly 69,000 compounds. About 8,600 (12%) showed an effect of 50% or more. The entries come from a sample that favours strong results as a whole.
What follows are compounds tested on Plasmodium berghei (assay: Screen against P. berghei liver stage (PbLuc), transformed with Luciferase, at 10uM). Settings: tested at 10 uM.
Format: functional, HepG2

Row | SMILES | INHIBITION [%]
1 | O=C(Nc1cccc(CNCc2cccs2)c1)C1CCCC1 | 36.9
2 | Cn1ccnc1NC[C@@H]1CCC[C@@H]2CN(CC3CC3)C[C@@H]21 | 76.3
3 | CC(=O)N1CCCC1c1ccc(CN2CCOCC2)cn1 (stereo not given) | 35.625
4 | COC(=O)c1ccc(N2CCN(C(=O)C3CC3)C(C)C2)cc1 (stereo not given) | 31.6
5 | c1cnn(CC2CN(c3ncnc4[nH]ccc34)CCO2)c1 (stereo not given) | 13.3
6 | CCn1cnc(NC(=O)NCC2CCS(=O)(=O)CC2)n1 | 4.12
7 | CCOCC(=O)NC(C)c1cc(C)ccc1C (stereo not given) | 30.5
8 | CCn1cnnc1C1CCN(C(=O)COc2ccc(Cl)cc2)CC1 | -37.7
9 | CCN1CC2(CC1=O)CN(Cc1ccncc1)CCN(C(=O)C(C)C)C2 (stereo not given) | 38.5
10 | c1csc(CNc2ccccc2Cn2cncn2)c1 | -56.8
11 | O=C1CC[C@H]2[C@H](CCN2c2ncc(F)cn2)N1c1cccnc1 | 0.542
12 | CCn1nc(CNC(=O)C2CCCN(CC(N)=O)C2)c2ccccc21 (stereo not given) | 67.2
13 | CC(=O)N1CCC2(CCCN(C(=O)c3ccc(Cl)c(C(F)(F)F)c3)C2)C1 (stereo not given) | 28.7
14 | Cc1cc(C(=O)NCc2cccnc2N2CCCC(O)C2)[nH]n1 (stereo not given) | 34.5
15 | CCOCc1nnc2n1CCN(Cc1c(C)noc1C)CC2 | 30.3
16 | O=C(NC1CCCN(CCc2ccccc2)C1)c1cnccn1 (stereo not given) | -0.29
17 | COc1ccccc1CC(=O)NCc1ccnc(NC2CC2)c1 | 75.7
18 | O=C1C[C@H]2[C@@H](CCN2C(=O)c2cscn2)N1Cc1cccnc1 | 13.7
19 | COc1ccc([C@@H]2CN(Cc3ccncc3)C[C@H]2N(C)C)cc1 | 33
20 | Cc1[nH]c2ccc(CNc3cc(C(N)=O)ccn3)cc2c1C | 16.9
21 | O=C(c1ccc(-n2cccn2)nc1)N1CCC(c2ccn[nH]2)C1 (stereo not given) | 23
22 | O=C(CCn1cnc2cc(F)c(F)cc21)N1CCN2CCCCC2C1 (stereo not given) | 23.4
23 | O=C(C1CCOC1)N1C[C@H]2CN(Cc3nccs3)C[C@H]2C1 (stereo not given in full) | 17.1
24 | COC(=O)CN(C)Cc1cc(Br)cs1 | 53.2

Row | SMILES | INHIBITION [%]
25 | COc1ccc(C)cc1CN1CCOC(Cn2nc(C)nc2C)C1 (stereo not given) | -10.6
26 | c1ccc(OCc2nnc3n2CCN(CC2CC2)C3)nc1 | 39.3
27 | COC1C[C@@H]2CN(C(=O)c3cc4cccc(F)c4[nH]3)C[C@@H]2C1 (stereo not given in full) | -14.379
28 | O=C(c1ccno1)N1CCOC[C@H](Oc2ccccc2)C1 | 25.3
29 | Cc1cc(-c2ccc(=O)n(C3CCN(C(=O)C4CC4)CC3)n2)c(C)o1 | 23
30 | Cc1cc(C)n(CC2CN(CCOc3ccccc3F)CCO2)n1 (stereo not given) | 9.14
31 | Cc1ccc(C(CC(=O)O)NC(=O)CCc2cccs2)cc1 (stereo not given) | 31
32 | CCn1cc2c(n1)CN(Cc1ccoc1)CC2COCC1CC1 (stereo not given) | 9.54
33 | COc1ccc(C(=O)Nc2ccc3c(c2)C(=O)NC3)cc1Br | -64.3
34 | FC1(F)CCN(Cc2ccncc2)CC12CCN(c1cccnc1)C2 (stereo not given) | 91.9
35 | Cc1cc(N2CCOCC(Cc3ccc4[nH]ccc4c3)C2)ncn1 (stereo not given) | 67.7
36 | c1cncc(COCC2CN(Cc3cccnc3)Cc3ccnn3C2)c1 (stereo not given) | -60.2
37 | CN(C)C(=O)CN1CCC2(C1)CN(CC1CCOC1)C2 (stereo not given) | 8.31
38 | Cc1nn(C)cc1CN(C)C(=O)c1cccnc1 | -13.6
39 | COCCN1CCC2(CC1)CC(N1CCOCC1)c1cc(C)ccc12 (stereo not given) | 87.4
40 | CCn1nnc2c1CCN(S(C)(=O)=O)C2COCc1ccccc1 (stereo not given) | -3.51
41 | O=C1CC2(CCN(CC3CC3)C2)CN1c1cccc(F)c1 (stereo not given) | -6.02
42 | O=C(NCCN1CCCCCC1=O)Nc1cccnc1-n1cccn1 | -15.4
43 | O=C(NCCN1CCCCC1CO)c1cc(-c2ccccc2)on1 (stereo not given) | -7.81
44 | CCN(CC)[C@H]1C[C@@H](Cc2cc(CO)on2)C1(C)C | 17.4
45 | C=c1nc(NC)sc1=C1NC(c2c(C)ncc3c2CCNC3)=NO1 | 39.3
46 | NCCC(=O)N1CCC2(CC1)CN(C(=O)Cc1cccc(Cl)c1)CCO2 | -4.76
47 | COc1ccc(OCc2cc(C(=O)N3CCN[C@H](C)C3)n[nH]2)c(Cl)c1 | 65.1
48 | CCN(c1cccc(F)c1)S(=O)(=O)c1cc(C(=O)O)cc2c1CCC2 | 38.6

Row | SMILES | INHIBITION [%]
49 | Fc1cccc(CN2CCC3(CCCN3c3ncccn3)CC2)c1 | 42.4
50 | CCOC(=O)C1CCN(Cc2csc(-c3ccc(C)o3)n2)CC1 | 0.914
51 | Cn1nc(CN2CCCCC2)c2c1CN(Cc1ccoc1)C2 | 11.3
52 | CC(C)Oc1cccc(CN(C)C(=O)Nc2cccn(C)c2=O)c1 | -15
53 | Cc1cccc2[nH]cc(CC(=O)N3CCC(Nc4cccnn4)CC3)c12 | 24
54 | Cc1nc(Cc2ccccc2)nc2sc(C(=O)O)c(C)c12 | 53.1
55 | Cc1nc2c(s1)C(N(C)C(=O)NCCCC(C)(C)CO)CCC2 (stereo not given) | 3.67
56 | O=C([C@@H]1CSCN1)N1CC2(CCNCC2)c2cc(Cl)ccc21 | 38.5
57 | Cc1n[nH]c(C)c1NC(=O)CCc1cccc(C2CCCN(C)C2)n1 (stereo not given) | 29.3
58 | COCC(=O)N1CCC2(COCc3cnc(N4CCOCC4)nc32)C1 (stereo not given) | 84.7
59 | COC(=O)[C@@H]1CCCN1C(=O)c1cn(C/C=C/c2ccccc2)nn1 | 52.6
60 | CCc1ocnc1C(=O)N1CCCC1c1noc(C)n1 (stereo not given) | 5.07
61 | COCC1CN(C(=O)c2ccnnc2)Cc2ncnn2C1 (stereo not given) | -41.6
62 | CCC(=O)N1CCC(NCc2cc(C(F)(F)F)ccc2Cl)C1 (stereo not given) | 42.6
63 | Cc1ccc(S(=O)(=O)N2CCC(c3n[nH]cc3C(=O)N(C)C)CC2)cc1 | 12.8
64 | O=c1[nH]c(NCCO)nc2c1C1(CCCCC1)Cc1ccccc1-2 | 66.5
65 | CCc1c(C(=O)NC2CCS(=O)(=O)C2)cnn1-c1ccc(C)cc1 (stereo not given) | -17
66 | Cc1cc(C(=O)N[C@H]2CN(CCO)C[C@@H]2C2CC2)sc1C | 44
67 | Cc1ncsc1-c1nnc(C2CCN(Cc3cccc(Cl)c3)CC2)o1 | -6.3
68 | COCC(=O)NCC1CCN(Cc2ccsc2)CC1 | -6.67
69 | O=C(NC1CC1)c1cc(C(F)(F)F)cc(C(=O)NC2CC2)n1 | 5.21
70 | CCOc1ccc(CC(=O)N2CCN(c3nccn3CC)CC2)cc1 | 49.1
